In PubChem BioAssay (EPA / NIEHS):
Activity calls are given as the source filed them. Rule for the calls: active = hit-call score of the fitted dose curve at least 0.9, where 1 is the maximum; inactive = score below 0.9.

These compounds were tested against Hepatocyte nuclear factor 3-beta (Homo sapiens) (UniProt Q9Y261) (assay: ATG_FoxA2_CIS: Attagene CIS-FACTORIAL HepG2 Assay for human Forkhead box A2 (FOXA2) (AID 2282942)). Conditions: HepG2 cis-reporter transcription factor activity, 24 h; actives raise or lower the signal.
Chain of Hepatocyte nuclear factor 3-beta (Homo sapiens) (Q9Y261 whole entry, looked up): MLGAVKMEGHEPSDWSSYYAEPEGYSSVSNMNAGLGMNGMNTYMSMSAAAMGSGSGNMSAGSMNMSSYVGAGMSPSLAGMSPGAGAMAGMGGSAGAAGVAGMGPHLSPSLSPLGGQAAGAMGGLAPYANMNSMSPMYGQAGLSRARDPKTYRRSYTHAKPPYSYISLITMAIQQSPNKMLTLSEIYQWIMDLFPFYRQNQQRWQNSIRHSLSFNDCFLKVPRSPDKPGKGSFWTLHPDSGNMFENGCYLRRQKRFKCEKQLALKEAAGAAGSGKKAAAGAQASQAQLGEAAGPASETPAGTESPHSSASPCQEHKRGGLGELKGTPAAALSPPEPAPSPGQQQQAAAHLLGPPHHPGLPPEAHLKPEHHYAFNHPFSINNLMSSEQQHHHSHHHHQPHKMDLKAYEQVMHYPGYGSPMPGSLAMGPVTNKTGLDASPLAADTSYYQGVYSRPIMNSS
How it was run: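 Multiplexed cis-element reporter assay in transiently transfected HepG2. Twenty-four hours post-dosing, RNA was reverse-transcribed, amplified, FAM-labelled, HpaI-digested and separated by CE. Activity gain or loss relative to DMSO.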
O=C1C(Cl)=C(Cl)C(=O)C(Cl)=C1Cl was tested, and the outcome was “inactive”. In the case of N#CCCCCC#N, the outcome is reported as “inactive”. In the case of CC1CCC(=O)O1 (stereo not drawn), the outcome is reported as “inactive”. With COc1cc(OC)c(OC)cc1C=O the outcome was “inactive”. CC(C)c1ccc(O)cc1 was tested, and the outcome was “inactive”. For C[N+](C)(C)CC(=O)[O-], the outcome was “inactive”. With CC(C)(c1cc(Cl)c(O)c(Cl)c1)c1cc(Cl)c(O)c(Cl)c1 the outcome was “inactive”. For O=C(NCNC(=O)NC1C(=O)NC(=O)N1CO)NC1C(=O)NC(=O)N1CO (stereo not drawn), the outcome was “inactive”. [N-]=[N+]=CC(=O)OC[C@H](N)C(=O)O was tested, and the outcome was “inactive”. For COCC(=O)N(c1c(C)cccc1C)N1CCOC1=O, the outcome was “inactive”. In the case of CC(C)CCCCCCCOP(=O)(Oc1ccccc1)Oc1ccccc1, the outcome is reported as “inactive”. CCC1CCC(=O)O1 (stereo not drawn) was tested, and the outcome was “inactive”. In the case of C=COCCCl, the outcome is reported as “inactive”. For C=CCN(CC=C)C(=O)C(Cl)Cl, the outcome was “inactive”. In the case of CC[N+](=O)[O-], the outcome is reported as “inactive”. CC(Cc1ccc(C(C)(C)C)cc1)CN1C[C@@H](C)O[C@@H](C)C1 (stereo partly drawn) was tested, and the outcome was “inactive”. For [Cl-].[Cl-].[Cl-].[Yb+3], the outcome was “inactive”. CCOC(=O)N(C)N=O was tested, and the outcome was “inactive”. With O=CNC(N1CCN(C(NC=O)C(Cl)(Cl)Cl)CC1)C(Cl)(Cl)Cl (stereo not drawn) the outcome was “inactive”. In the case of CCC[N+](=O)[O-], the outcome is reported as “inactive”. With CC(C)(O)C#N the outcome was “inactive”. For CC(C)C#N, the outcome was “inactive”. In the case of S=c1[nH]c2ccccc2[nH]1, the outcome is reported as “inactive”. For CCCCCc1cc(O)cc(O)c1, the outcome was “inactive”. With c1ccc(Nc2ccc3ccccc3c2)cc1 the outcome was “inactive”. For CSc1nc(N=[N+]=[N-])nc(NC(C)C)n1, the outcome was “inactive”. For CC=Cc1ccc2c(c1)OCO2, the outcome was “inactive”. Cc1ccc(OP(=O)(Oc2ccc(C)cc2)Oc2ccc(C)cc2)cc1 (tested in a mixture with another compound) was tested, and the outcome was “inactive”.
